# Source: the supplement of paper PMC8728848
# The entries come from a sample that favours the strongest signals as a whole.
# B1: PX14343E-bfa-545-24-545 (Bacteroides fragilis) (protein)
# chain: LDRYPQEELSDGSFWKTPDDANKVVSDLYGYLSTWDQDNDINSDNATMGIKWAAGNVSKGIYDPADQGWSGDYANVRQCNLILSKIDEIPDYPEADKTKALGQVYFFRAYIYFNLIRSFGDVPYIDKPLDLKDMEGITRMPRAEVYEKIMADFDKAIAALPTEWGASDYGRVTKGAAMAMKARAALYYGNWDTAATEAKNVMDLGLYELYDKDNTGKYAELFWEKADGCDEFILVTQFNYPDKTHYLMGWECFPTKGWGGMNPTQSLVDAFEDSEGAPISKSKIYDPTDPFKNRDPRLEVDILHDGEEMYGVTIKVAPLASSGSTGINQHNDATETGYYGQKWLDPSLDPLSDGWNMGKDWVHIRYAEVLLTYAEAKNELQGLDPEAFDAVNQVRRRVGMPELQNTDPSKPTYCATQDDLRQRIRNEWRVEFCLEGGKRMWDIRRWGIAKDVLNAPFEGLKYKIVDNPNDPDKKVDGGKMCILYQGDPIILSGSRYSDNNYLFPVPQSEIDLNPALTQNPGY
# Columns and labels:
# Experiment in all cases: glycan array binding signal (z-score within array); higher = stronger binding
# Conditions in all cases: glycan notation: IUPAC condensed, linker removed
# [1] = biological target: Fuc(a1-2)Gal(b1-3)GalNAc(b1-3)Gal(a1-4)Gal(b1-4)Glc
# Summary of the method: (§1)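 The Consortium for Functional Glycomics database supplied 3228 glycan arrays, of which those lacking an available protein sequence were dropped. The binding signal, a within-array Z-score, was averaged across arrays of the same protein sequence and across linkers. Negative scores can be read as non-binding.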
# [2] = biological target: Fuc(a1-2)Gal(b1-4)GlcNAc(b1-2)[Fuc(a1-2)Gal(b1-4)GlcNAc(b1-4)]Man(a1-3)[Fuc(a1-2)Gal(b1-4)GlcNAc(b1-2)Man(a1-6)]Man(b1-4)GlcNAc(b1-4)GlcNAc
# Summary of the method: as §1
# [3] = biological target: Fuc(a1-2)Gal(b1-4)[Fuc(a1-3)]GlcNAc
# Summary of the method: as §1
# [4] = biological target: Fuc(a1-2)Gal(b1-4)[Fuc(a1-3)]GlcNAc(b1-2)Man(a1-3)[Fuc(a1-2)Gal(b1-4)[Fuc(a1-3)]GlcNAc(b1-2)Man(a1-6)]Man(b1-4)GlcNAc(b1-4)[Fuc(a1-6)]GlcNAc
# Summary of the method: as §1
# [5] = biological target: Fuc(a1-2)[Gal(a1-3)]Gal(b1-3)GalNAc(b1-3)Gal(a1-4)Gal(b1-4)Glc
# Summary of the method: as §1
# [6] = biological target: Fuc(a1-2)[Gal(a1-3)]Gal(b1-4)GlcNAc
# Summary of the method: as §1
# [7] = biological target: Fuc(a1-2)[GalNAc(a1-3)]Gal(b1-4)GlcNAc(b1-3)GalNAc
# Summary of the method: as §1
# [8] = biological target: Fuc(a1-2)[GalNAc(a1-3)]Gal(b1-4)GlcNAc(b1-6)GalNAc
# Summary of the method: as §1
# [9] = biological target: Fuc(a1-3)[Gal(b1-4)]GlcNAc(b1-2)Man(a1-3)[Fuc(a1-3)[Gal(b1-4)]GlcNAc(b1-2)Man(a1-6)]Man(b1-4)GlcNAc(b1-4)GlcNAc
# Summary of the method: as §1
# [10] = biological target: Fuc(a1-3)[Gal(b1-4)]GlcNAc(b1-3)GalNAc
# Summary of the method: as §1
# [11] = biological target: Gal(a1-3)Gal(b1-3)[Fuc(a1-4)]GlcNAc(b1-2)Man(a1-3)[Gal(a1-3)Gal(b1-3)[Fuc(a1-4)]GlcNAc(b1-2)Man(a1-6)]Man(b1-4)GlcNAc(b1-4)GlcNAc
# Summary of the method: as §1
# [12] = biological target: Gal(a1-3)Gal(b1-4)GlcNAc(b1-2)Man(a1-3)[Gal(a1-3)Gal(b1-4)GlcNAc(b1-2)Man(a1-6)]Man(b1-4)GlcNAc(b1-4)GlcNAc
# Summary of the method: as §1
# [13] = biological target: Gal(a1-3)Gal(b1-4)[Fuc(a1-3)]GlcNAc(b1-2)Man(a1-3)[Gal(a1-3)Gal(b1-4)[Fuc(a1-3)]GlcNAc(b1-2)Man(a1-6)]Man(b1-4)GlcNAc(b1-4)GlcNAc
# Summary of the method: as §1
# [14] = biological target: Gal(a1-4)Gal(b1-3)GlcNAc(b1-2)Man(a1-3)[Gal(a1-4)Gal(b1-3)GlcNAc(b1-2)Man(a1-6)]Man(b1-4)GlcNAc(b1-4)GlcNAc
# Summary of the method: as §1
# [15] = biological target: Gal(b1-3)GlcNAc(b1-2)Man(a1-3)[Gal(b1-3)GlcNAc(b1-2)Man(a1-6)]Man(b1-4)GlcNAc(b1-4)GlcNAc
# Summary of the method: as §1
# [16] = biological target: Gal(b1-3)GlcNAc(b1-3)Gal(b1-4)GlcNAc
# Summary of the method: as §1
# [17] = biological target: Gal(b1-3)[Neu5Ac(a2-6)]GlcNAc(b1-4)Gal(b1-4)Glc
# Summary of the method: as §1
# [18] = biological target: Gal(b1-4)GlcNAc(b1-3)Gal(b1-4)GlcNAc(b1-2)[Gal(b1-4)GlcNAc(b1-3)Gal(b1-4)GlcNAc(b1-6)]Man(a1-6)[Gal(b1-4)GlcNAc(b1-3)Gal(b1-4)GlcNAc(b1-2)Man(a1-3)]Man(b1-4)GlcNAc(b1-4)[Fuc(a1-6)]GlcNAc
# Summary of the method: as §1
# [19] = biological target: Gal(b1-4)GlcNAc(b1-3)Gal(b1-4)GlcNAc(b1-3)Gal(b1-4)GlcNAc(b1-2)Man(a1-3)[Gal(b1-4)GlcNAc(b1-3)Gal(b1-4)GlcNAc(b1-3)Gal(b1-4)GlcNAc(b1-2)Man(a1-6)]Man(b1-4)GlcNAc(b1-4)GlcNAc
# Summary of the method: as §1
# [20] = biological target: Gal(b1-4)GlcNAc(b1-3)Gal(b1-4)GlcNAc(b1-3)Gal(b1-4)GlcNAc(b1-2)[Gal(b1-4)GlcNAc(b1-3)Gal(b1-4)GlcNAc(b1-3)Gal(b1-4)GlcNAc(b1-6)]Man(a1-6)[Gal(b1-4)GlcNAc(b1-3)Gal(b1-4)GlcNAc(b1-3)Gal(b1-4)GlcNAc(b1-2)Man(a1-3)]Man(b1-4)GlcNAc(b1-4)[Fuc(a1-6)]GlcNAc
# Summary of the method: as §1
# [21] = biological target: Gal(b1-4)GlcNAc(b1-3)Gal(b1-4)GlcNAc(b1-3)Gal(b1-4)GlcNAc(b1-3)Gal(b1-4)GlcNAc(b1-2)Man(a1-3)[Gal(b1-4)GlcNAc(b1-3)Gal(b1-4)GlcNAc(b1-3)Gal(b1-4)GlcNAc(b1-3)Gal(b1-4)GlcNAc(b1-2)Man(a1-6)]Man(b1-4)GlcNAc(b1-4)[Fuc(a1-6)]GlcNAc
# Summary of the method: as §1
# [22] = biological target: Gal(b1-4)GlcNAc(b1-3)Gal(b1-4)GlcNAc(b1-3)[Gal(b1-4)GlcNAc(b1-3)Gal(b1-4)GlcNAc(b1-6)]GalNAc
# Summary of the method: as §1
# [23] = biological target: Gal(b1-4)GlcNAc(b1-6)[Gal(b1-4)GlcNAc(b1-3)]GalNAc
# Summary of the method: as §1
# [24] = biological target: Gal6S(b1-4)GlcNAc6S
# Summary of the method: as §1
# [25] = biological target: GalNAc(b1-3)GlcNAc
# Summary of the method: as §1
# [26] = biological target: GalNAc(b1-4)GlcNAc(b1-2)Man(a1-3)[GalNAc(b1-4)GlcNAc(b1-2)Man(a1-6)]Man(b1-4)GlcNAc(b1-4)GlcNAc
# Summary of the method: as §1
# [27] = biological target: Glc(b1-4)Glc
# Summary of the method: as §1
# [28] = biological target: GlcA(b1-3)Gal
# Summary of the method: as §1
# [29] = biological target: GlcA3S(b1-3)Gal(b1-4)GlcNAc(b1-2)Man
# Summary of the method: as §1
# [30] = biological target: GlcNAc(a1-4)Gal(b1-4)GalNAc
# Summary of the method: as §1
binder,measurement,setting,value
B1,glycan array binding signal (z-score),[1],-0.281
same,glycan array binding signal (z-score),[2],-0.211
same,glycan array binding signal (z-score),[3],-0.665
same,glycan array binding signal (z-score),[4],0.859
same,glycan array binding signal (z-score),[5],-0.61
same,glycan array binding signal (z-score),[6],-0.855
same,glycan array binding signal (z-score),[7],-0.508
same,glycan array binding signal (z-score),[8],0.103
same,glycan array binding signal (z-score),[9],4.63
same,glycan array binding signal (z-score),[10],1.3
same,glycan array binding signal (z-score),[11],2.95
same,glycan array binding signal (z-score),[12],4.55
same,glycan array binding signal (z-score),[13],3.48
same,glycan array binding signal (z-score),[14],2.18
same,glycan array binding signal (z-score),[15],0.652
same,glycan array binding signal (z-score),[16],-0.675
same,glycan array binding signal (z-score),[17],-0.838
same,glycan array binding signal (z-score),[18],1.62
same,glycan array binding signal (z-score),[19],3.79
same,glycan array binding signal (z-score),[20],4.56
same,glycan array binding signal (z-score),[21],2.87
same,glycan array binding signal (z-score),[22],2.88
same,glycan array binding signal (z-score),[23],-0.034
same,glycan array binding signal (z-score),[24],-0.429
same,glycan array binding signal (z-score),[25],0.169
same,glycan array binding signal (z-score),[26],1.25
same,glycan array binding signal (z-score),[27],0.195
same,glycan array binding signal (z-score),[28],-0.027
same,glycan array binding signal (z-score),[29],-0.441
same,glycan array binding signal (z-score),[30],0.655
